Test results taken from PubChem BioAssay (EPA / NIEHS).
Active and inactive are the calls of the source. The calls were made as follows: active = hit-call score of the fitted dose curve at least 0.9, where 1 is the maximum; inactive = score below 0.9.

How the values were obtained:
Details in all cases: mRNA level, 48 h; actives raise or lower the signal
[1] = read-out: Cytochrome P450 (CYP1A1), CYP1A1 (gene 1543); experiment: LTEA_HepaRG_CYP1A1: Life Technologies and Expression Analysis (LTEA) Assay for Cytochrome P450 (CYP1A1) using HepaRG (AID 2283454)
Method in brief: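 Induction of CYP1A1 mRNA in a human hepatic cell line was measured 48 h after dosing, with 1 mM phenobarbital as induction positive control and 0.5% DMSO vehicle as baseline for bidirectional curve fitting.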

[2] = read-out: CFLAR gene, CFLAR (gene 8837); experiment: LTEA_HepaRG_CFLAR: Life Technologies and Expression Analysis (LTEA) Assay for CFLAR gene using HepaRG (AID 2283455)
Method in brief: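 Gain- or loss-of-signal changes in CFLAR transcript were fitted bidirectionally relative to 0.5% DMSO. Cells (HepaRG, duplicate wells) were dosed for 48 h across eight half-log concentrations topping at 100 uM; quantitation by TaqMan qRT-PCR.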

[3] = read-out: Forkhead box O1 (FOXO1), FOXO1 (gene 2308); experiment: LTEA_HepaRG_FOXO1: Life Technologies and Expression Analysis (LTEA) Assay for Forkhead box O1 (FOXO1) using HepaRG (AID 2283456)
Method in brief: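 Using one lot of HepaRG hepatic cells kept in 0.5% DMSO, the team applied test chemicals in duplicate, half-log dilutions from 100 uM, for 48 h. Expression, normalised to ACTB/GAPDH/POLR2A, was compared with vehicle in either direction.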

[4] = read-out: growth arrest and DNA damage 45 (GADD45A), GADD45A (gene 1647); experiment: LTEA_HepaRG_GADD45A: Life Technologies and Expression Analysis (LTEA) Assay for growth arrest and DNA damage 45 (GADD45A) using HepaRG (AID 2283458)
Method in brief: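 HepaRG, 48 h exposure, 8 conc. (top 100 uM, half-log steps), 0.5% DMSO vehicle, duplicates. Read-out: qRT-PCR mRNA level, housekeeping-normalized (ACTB/GAPDH/POLR2A). Curves fit bidirectionally vs DMSO baseline.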

[5] = read-out: Forkhead box O3 (FOXO3), FOXO3 (gene 2309); experiment: LTEA_HepaRG_FOXO3: Life Technologies and Expression Analysis (LTEA) Assay for Forkhead box O3 (FOXO3) using HepaRG (AID 2283459)
Method in brief: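 Gene-expression endpoint: FOXO3 transcript level by qRT-PCR in HepaRG cultures treated 48 h with chemicals up to 100 uM (half-log, 0.5% DMSO vehicle).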

[6] = read-out: growth arrest and DNA damage 45 (GADD45B), GADD45B (gene 4616); experiment: LTEA_HepaRG_GADD45B: Life Technologies and Expression Analysis (LTEA) Assay for growth arrest and DNA damage 45 (GADD45B) using HepaRG (AID 2283461)
Method in brief: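 Values are bidirectional concentration-response fits against 0.5% DMSO controls. Underlying data: qRT-PCR mRNA levels in human HepaRG liver cells treated 48 h in serum-free induction medium, eight concentrations topping at 100 uM.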

[7] = read-out: ABC Transporter (ABCC3), ABCC3 (gene 8714); experiment: LTEA_HepaRG_ABCC3: Life Technologies and Expression Analysis (LTEA) Assay for ABC Transporter (ABCC3) using HepaRG (AID 2283462)
Method in brief: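 Differentiated HepaRG liver cells receive test chemicals at eight concentrations (max 100 uM) for 48 h. Expression of ABCC3 is quantified by qRT-PCR against ACTB, GAPDH and POLR2A, and activity is fitted in both directions against the DMSO control.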

[8] = read-out: ABC Transporter (ABCB11), ABCB11 (gene 8647); experiment: LTEA_HepaRG_ABCB11: Life Technologies and Expression Analysis (LTEA) Assay for ABC Transporter (ABCB11) using HepaRG (AID 2283463)
Method in brief: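 Using HepaRG cultures held in 0.5% DMSO, chemicals were tested at half-log dilutions from 100 uM for 48 h. Induction or suppression of ABCB11 mRNA, normalized to ACTB, GAPDH and POLR2A, was fitted bidirectionally against vehicle.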

[9] = read-out: ABC Transporter (ABCC2), ABCC2 (gene 1244); experiment: LTEA_HepaRG_ABCC2: Life Technologies and Expression Analysis (LTEA) Assay for ABC Transporter (ABCC2) using HepaRG (AID 2283464)
Method in brief: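 Gene expression of ABCC2 was determined by qRT-PCR in HepaRG cells exposed 48 h to chemicals (highest 100 uM, half-log dilutions). Activity was fitted in both directions relative to 0.5% DMSO vehicle.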

[10] = read-out: Broad substrate specificity ATP-binding cassette transporter ABCG2 (Homo sapiens) (UniProt Q9UNQ0); experiment: LTEA_HepaRG_ABCG2: Life Technologies and Expression Analysis (LTEA) Assay for ABC Transporter (ABCG2) using HepaRG (AID 2283465)
Method in brief: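 Gene expression of ABCG2 in HepaRG liver cells is quantified by qRT-PCR following 48 h exposure across an eight-point series topping at 100 uM. Values come from bidirectional fitting relative to DMSO vehicle.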

[11] = read-out: ATP-citrate lyase (ACLY), ACLY (gene 47); experiment: LTEA_HepaRG_ACLY: Life Technologies and Expression Analysis (LTEA) Assay for ATP-citrate lyase (ACLY) using HepaRG (AID 2283466)
Method in brief: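 ACLY expression changes in human HepaRG liver cells are quantified by qRT-PCR after 48 h exposure to test chemicals (maximum 100 uM, half-log steps). Values are fitted in both directions relative to 0.5% DMSO vehicle.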

[12] = read-out: Peroxisomal acyl-coenzyme A oxidase 1 (ACOX1) gene, ACOX1 (gene 51); experiment: LTEA_HepaRG_ACOX1: Life Technologies and Expression Analysis (LTEA) Assay for Peroxisomal acyl-coenzyme A oxidase 1 (ACOX1) gene using HepaRG (AID 2283467)
Method in brief: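 Human HepaRG hepatic cultures, 48 h treatment with test chemicals up to 100 uM. ACOX1 expression read by qRT-PCR relative to 0.5% DMSO vehicle.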

[13] = read-out: Alkaline Phosphatase, Placental (ALPP) gene, ALPP (gene 250); experiment: LTEA_HepaRG_ALPP: Life Technologies and Expression Analysis (LTEA) Assay for Alkaline Phosphatase, Placental (ALPP) gene using HepaRG (AID 2283468);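 as to AC50: ALPP transcript by TaqMan qRT-PCR normalized to ACTB GAPDH and POLR2A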
Method in brief: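 Expression of ALPP was quantified by qRT-PCR against three housekeeping genes in human HepaRG cultures treated for 48 h with an eight-point concentration series up to 100 uM. Activity in either direction was fitted relative to 0.5% DMSO.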

[14] = read-out: Bcl-2 (BAD) gene, BAD (gene 572); experiment: LTEA_HepaRG_BAD: Life Technologies and Expression Analysis (LTEA) Assay for Bcl-2 (BAD) gene using HepaRG (AID 2283469)
Method in brief: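 Activity values reflect up- or down-regulation of BAD mRNA in human HepaRG hepatic cells treated 48 h in serum-free medium, with eight-point half-log dosing capped at 100 uM and 0.5% DMSO vehicle.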

[15] = read-out: Bcl-2 (BAX) gene, BAX (gene 581); experiment: LTEA_HepaRG_BAX: Life Technologies and Expression Analysis (LTEA) Assay for Bcl-2 (BAX) gene using HepaRG (AID 2283470)
Method in brief: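 qRT-PCR read-out of BAX mRNA, normalized to three housekeeping genes, after 48 h chemical exposure of human HepaRG cells in serum-free induction medium; eight-point half-log series, top 100 uM, 0.5% DMSO vehicle; bidirectional fit versus DMSO.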

[16] = read-out: adenosine kinase (ADK) gene, ADK (gene 132); experiment: LTEA_HepaRG_ADK: Life Technologies and Expression Analysis (LTEA) Assay for adenosine kinase (ADK) gene using HepaRG (AID 2283471)
Method in brief: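 Differentiated HepaRG cells dosed 48 h in serum-free induction medium, 0.5% DMSO vehicle, eight half-log concentrations from 100 uM, in duplicate. ADK mRNA by TaqMan qRT-PCR normalised to ACTB, GAPDH, POLR2A; bidirectional fit versus DMSO.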

[17] = read-out: Alpha-fetoprotein (AFP) gene, AFP (gene 174); experiment: LTEA_HepaRG_AFP: Life Technologies and Expression Analysis (LTEA) Assay for Alpha-fetoprotein (AFP) gene using HepaRG (AID 2283472);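 as to AC50: AFP transcript by TaqMan qRT-PCR normalized to ACTB GAPDH and POLR2A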
Method in brief: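 qRT-PCR (Fluidigm TaqMan) readout of AFP transcript, normalized to three housekeeping genes, fitted bidirectionally against 0.5% DMSO baseline. HepaRG cells received chemicals for 48 h in serum-free induction medium, top concentration 100 uM, half-log steps.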

BCL2L11 (gene 10018) = experiment: LTEA_HepaRG_BCL2L11: Life Technologies and Expression Analysis (LTEA) Assay for Bcl-2 (BCL2L11) gene using HepaRG (AID 2283473)
Method in brief: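 Cells were plated, cultured 48 h, switched to serum-free induction medium, then dosed in duplicate for 48 h at eight half-log concentrations up to 100 uM. Lysates underwent RNA isolation and TaqMan qRT-PCR; gain or loss versus DMSO was fitted.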

[18] = read-out: ABC Transporter (ABCB1), ABCB1 (gene 5243); experiment: LTEA_HepaRG_ABCB1: Life Technologies and Expression Analysis (LTEA) Assay for ABC Transporter (ABCB1) using HepaRG (AID 2283460)
Method in brief: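 Human liver HepaRG line treated 48 h with up to 100 uM compound (eight half-log points, 0.5% DMSO); ABCB1 mRNA change fitted bidirectionally against DMSO controls.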

Measured: AC50

Chain of Broad substrate specificity ATP-binding cassette transporter ABCG2 (Homo sapiens) (Q9UNQ0 whole entry, looked up): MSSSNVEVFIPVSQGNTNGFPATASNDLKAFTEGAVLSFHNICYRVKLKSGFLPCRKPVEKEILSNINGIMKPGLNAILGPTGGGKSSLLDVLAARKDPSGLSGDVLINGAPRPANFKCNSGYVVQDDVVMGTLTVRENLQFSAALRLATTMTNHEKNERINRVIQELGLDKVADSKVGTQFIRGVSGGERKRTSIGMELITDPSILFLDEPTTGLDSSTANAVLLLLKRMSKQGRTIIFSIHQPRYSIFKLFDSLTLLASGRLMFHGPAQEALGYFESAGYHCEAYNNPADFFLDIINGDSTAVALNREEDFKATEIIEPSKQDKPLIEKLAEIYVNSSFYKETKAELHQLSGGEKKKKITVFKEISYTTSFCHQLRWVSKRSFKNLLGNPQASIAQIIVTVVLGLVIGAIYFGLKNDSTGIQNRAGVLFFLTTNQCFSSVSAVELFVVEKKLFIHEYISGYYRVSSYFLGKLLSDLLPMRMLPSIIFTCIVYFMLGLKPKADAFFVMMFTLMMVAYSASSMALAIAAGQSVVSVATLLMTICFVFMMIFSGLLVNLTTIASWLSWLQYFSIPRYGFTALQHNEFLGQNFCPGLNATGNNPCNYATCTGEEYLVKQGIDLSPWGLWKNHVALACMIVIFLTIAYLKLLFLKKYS

Cc1ccc(-c2cc(C(F)(F)F)nn2-c2ccc(S(N)(=O)=O)cc2)cc1
active: [1] 12.5 µM | [2] 78.3 µM | [3] 77.2 µM | [5] 93.6 µM | [9] 85 µM | [11] 89.6 µM | [12] 92.9 µM | [16] 93.8 µM | BCL2L11 (gene 10018) 82.5 µM
not listed: [18]
inactive: all other assays above

CC(=O)OC1CC(C)OC(C)O1 (stereo not given)
active: [1] 50 µM
not listed: [4]
inactive: all other assays above

CN(C)C(=O)NC1(c2ccccc2)CCN(CCC[C@]2(c3ccc(Cl)c(Cl)c3)CCCN(C(=O)c3ccccc3)C2)CC1
active: [3] 18.7 µM | [4] 12.5 µM | [6] 20.3 µM | [8] 23.6 µM | [9] 19.4 µM | [13] 24 µM | [15] 19.6 µM | [16] 12.5 µM
not listed: [18]
inactive: all other assays above

O=C1c2c(O)cccc2Cc2cccc(O)c21
active: [1] 22.1 µM
not listed: [12] | [18]
inactive: all other assays above

Cc1cc(Cc2ccc(N)c(C)c2)ccc1N
active: [1] 50 µM | [9] 50 µM
not listed: [12] | [18]
inactive: all other assays above

Oc1ccc(O)cc1
active: [1] 50 µM
not listed: [12] | [18]
inactive: all other assays above

O=C(O)CN(CC(=O)O)CC(=O)O
active: [1] 79.4 µM
not listed: [4]
inactive: all other assays above

Cc1ccc(C(C)(C)C)c(O)c1
active: [1] 41.7 µM
not listed: [12] | [18]
inactive: all other assays above

O=[Si]=O
active: [1] 76.6 µM
not listed: [16] | [18]
inactive: all other assays above

Cc1cc(SC2=C(O)C[C@@](CCc3ccc(N)cc3)(C(C)C)OC2=O)c(C(C)(C)C)cc1CO
active: [1] 29.6 µM | [8] 50 µM | [9] 2.16 µM
not listed: [18]
inactive: all other assays above

NC=O
not listed: [12] | [16] | [18]
inactive: all other assays above

O=C1CCCCC1
active: [4] 0.0727 µM
not listed: [12] | [18]
inactive: all other assays above

Cc1cn([C@H]2C=C[C@@H](CO)O2)c(=O)[nH]c1=O
active: [1] 69.4 µM
not listed: [4] | BCL2L11 (gene 10018)
inactive: all other assays above

NCCOCCOCCN
active: [1] 50 µM | [10] 12.1 µM
not listed: [16] | [18]
inactive: all other assays above

Nc1nc(Cl)nc2c1ncn2[C@H]1C[C@H](O)[C@@H](CO)O1
inactive: [2] | [10] | [11] | [13] | [14] | BCL2L11 (gene 10018)
active: [1] 0.749 µM | [3] 1.65 µM | [4] 0.263 µM | [5] 2.18 µM | [6] 0.447 µM | [7] 0.987 µM | [8] 0.593 µM | [9] 1.12 µM | [12] 4.13 µM | [15] 0.415 µM | [16] 1.05 µM | [17] 1.72 µM
